# Data taken from ChEMBL document CHEMBL1961873, “Compounds: GSK PKIS; Assays: Nanosyn kinase panel” (2012).
# Columns and labels:
# [1] = molecular target: Sphingosine kinase 1 (Homo sapiens) (UniProt Q9NYA1); details: at 1 µM;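 also: mean SPHK1 inhibition value reported from the GSK PKIS kinase panel screen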
# [2] = molecular target: T1, Sphingosine kinase 2 (Homo sapiens) (UniProt Q9NRA0); details: at 0.1 µM
# T1 sequence (whole entry): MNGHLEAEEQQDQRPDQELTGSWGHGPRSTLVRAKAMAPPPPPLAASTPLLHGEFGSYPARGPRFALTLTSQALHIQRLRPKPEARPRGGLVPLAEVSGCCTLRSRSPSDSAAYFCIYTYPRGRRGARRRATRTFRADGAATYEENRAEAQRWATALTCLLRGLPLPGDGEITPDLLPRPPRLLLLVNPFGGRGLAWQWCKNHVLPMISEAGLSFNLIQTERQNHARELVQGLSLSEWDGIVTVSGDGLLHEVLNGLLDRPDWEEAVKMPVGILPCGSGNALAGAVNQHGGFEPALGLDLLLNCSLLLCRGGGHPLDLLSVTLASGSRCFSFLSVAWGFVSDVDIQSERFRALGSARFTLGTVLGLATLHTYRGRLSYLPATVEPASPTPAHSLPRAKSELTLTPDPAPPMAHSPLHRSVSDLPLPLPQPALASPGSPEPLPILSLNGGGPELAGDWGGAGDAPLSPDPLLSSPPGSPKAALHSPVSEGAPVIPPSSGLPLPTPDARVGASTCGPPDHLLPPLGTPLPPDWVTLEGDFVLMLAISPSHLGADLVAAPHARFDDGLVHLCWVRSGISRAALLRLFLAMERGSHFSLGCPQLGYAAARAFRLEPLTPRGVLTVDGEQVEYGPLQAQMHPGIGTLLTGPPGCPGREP
# [3] = molecular target: T1, Sphingosine kinase 2 (Homo sapiens); details: at 1 µM
# [4] = molecular target: Casein kinase II subunit alpha (Homo sapiens) (UniProt P68400); details: at 0.1 µM
# [5] = molecular target: Casein kinase II subunit alpha (Homo sapiens) (UniProt P68400); details: at 1 µM
# [6] = molecular target: T2, Inhibitor of nuclear factor kappa-B kinase subunit alpha (Homo sapiens) (UniProt O15111); details: at 0.1 µM
# T2 sequence (whole entry): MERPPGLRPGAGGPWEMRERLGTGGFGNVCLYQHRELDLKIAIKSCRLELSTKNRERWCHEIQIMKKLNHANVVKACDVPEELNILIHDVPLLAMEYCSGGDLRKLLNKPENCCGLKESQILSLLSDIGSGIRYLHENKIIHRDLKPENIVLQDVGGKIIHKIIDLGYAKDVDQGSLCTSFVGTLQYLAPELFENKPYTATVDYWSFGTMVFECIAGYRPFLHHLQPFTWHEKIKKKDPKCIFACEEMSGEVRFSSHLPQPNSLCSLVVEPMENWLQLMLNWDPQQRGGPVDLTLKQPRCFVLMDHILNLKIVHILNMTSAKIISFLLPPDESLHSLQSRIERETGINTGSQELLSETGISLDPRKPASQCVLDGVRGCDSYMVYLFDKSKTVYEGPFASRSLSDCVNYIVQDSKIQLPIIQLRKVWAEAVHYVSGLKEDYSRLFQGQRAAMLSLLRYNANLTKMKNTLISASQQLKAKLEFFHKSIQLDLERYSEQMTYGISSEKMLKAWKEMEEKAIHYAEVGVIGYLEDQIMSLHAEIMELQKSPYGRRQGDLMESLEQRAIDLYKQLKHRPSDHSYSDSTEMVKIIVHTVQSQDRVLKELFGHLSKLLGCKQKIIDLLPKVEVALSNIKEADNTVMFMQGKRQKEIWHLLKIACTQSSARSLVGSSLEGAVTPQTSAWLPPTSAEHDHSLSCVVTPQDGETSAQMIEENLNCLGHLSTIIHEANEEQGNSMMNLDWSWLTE
# [7] = molecular target: T2, Inhibitor of nuclear factor kappa-B kinase subunit alpha (Homo sapiens); details: at 1 µM
# [8] = molecular target: T3, Inhibitor of nuclear factor kappa-B kinase subunit beta (Homo sapiens) (UniProt O14920); details: at 0.1 µM
# T3 sequence (whole entry): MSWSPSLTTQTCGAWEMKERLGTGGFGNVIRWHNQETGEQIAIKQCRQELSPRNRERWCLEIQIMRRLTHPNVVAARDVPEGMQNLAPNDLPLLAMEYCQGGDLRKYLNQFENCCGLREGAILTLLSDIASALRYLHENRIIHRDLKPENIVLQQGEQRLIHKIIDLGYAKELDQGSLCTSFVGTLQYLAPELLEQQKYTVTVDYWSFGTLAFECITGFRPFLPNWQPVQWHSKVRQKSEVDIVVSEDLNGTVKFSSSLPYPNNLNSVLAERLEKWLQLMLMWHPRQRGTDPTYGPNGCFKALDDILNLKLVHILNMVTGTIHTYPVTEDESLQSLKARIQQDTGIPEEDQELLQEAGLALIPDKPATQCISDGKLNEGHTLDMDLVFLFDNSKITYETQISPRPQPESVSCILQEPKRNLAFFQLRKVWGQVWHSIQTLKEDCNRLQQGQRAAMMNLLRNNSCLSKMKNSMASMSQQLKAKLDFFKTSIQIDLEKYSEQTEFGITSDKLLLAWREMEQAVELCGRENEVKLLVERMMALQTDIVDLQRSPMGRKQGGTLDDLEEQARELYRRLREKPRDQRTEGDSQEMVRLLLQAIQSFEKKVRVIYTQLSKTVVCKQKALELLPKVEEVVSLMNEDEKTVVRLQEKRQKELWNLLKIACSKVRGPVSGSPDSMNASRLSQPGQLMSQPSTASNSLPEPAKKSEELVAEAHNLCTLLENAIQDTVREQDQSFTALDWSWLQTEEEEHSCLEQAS
# [9] = molecular target: T3, Inhibitor of nuclear factor kappa-B kinase subunit beta (Homo sapiens); details: at 1 µM
# [10] = molecular target: T4, Inhibitor of nuclear factor kappa-B kinase subunit epsilon (Homo sapiens) (UniProt Q14164); details: at 0.1 µM
# T4 sequence (whole entry): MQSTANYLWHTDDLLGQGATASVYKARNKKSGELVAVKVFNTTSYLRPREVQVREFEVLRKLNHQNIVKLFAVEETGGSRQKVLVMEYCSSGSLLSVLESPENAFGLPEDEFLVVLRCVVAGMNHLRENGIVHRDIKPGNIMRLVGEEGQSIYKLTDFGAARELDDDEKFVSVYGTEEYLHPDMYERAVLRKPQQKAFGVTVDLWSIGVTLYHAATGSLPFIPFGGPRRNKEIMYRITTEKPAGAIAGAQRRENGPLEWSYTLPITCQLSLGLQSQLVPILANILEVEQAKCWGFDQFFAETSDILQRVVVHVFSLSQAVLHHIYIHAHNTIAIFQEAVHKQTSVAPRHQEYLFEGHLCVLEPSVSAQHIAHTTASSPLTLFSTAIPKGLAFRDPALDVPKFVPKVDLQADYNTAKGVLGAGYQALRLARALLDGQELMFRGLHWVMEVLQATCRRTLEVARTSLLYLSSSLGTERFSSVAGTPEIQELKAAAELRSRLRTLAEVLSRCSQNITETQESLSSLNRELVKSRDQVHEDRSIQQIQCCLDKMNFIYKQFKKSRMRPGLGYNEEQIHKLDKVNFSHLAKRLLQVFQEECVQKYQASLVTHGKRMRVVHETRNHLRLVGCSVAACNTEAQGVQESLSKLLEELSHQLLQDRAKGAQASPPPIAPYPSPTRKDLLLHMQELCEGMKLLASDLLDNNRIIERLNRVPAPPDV
# [11] = molecular target: T4, Inhibitor of nuclear factor kappa-B kinase subunit epsilon (Homo sapiens); details: at 1 µM
# [12] = molecular target: T5, Serine/threonine-protein kinase Nek1 (Homo sapiens) (UniProt Q96PY6); details: at 0.1 µM
# T5 sequence (whole entry): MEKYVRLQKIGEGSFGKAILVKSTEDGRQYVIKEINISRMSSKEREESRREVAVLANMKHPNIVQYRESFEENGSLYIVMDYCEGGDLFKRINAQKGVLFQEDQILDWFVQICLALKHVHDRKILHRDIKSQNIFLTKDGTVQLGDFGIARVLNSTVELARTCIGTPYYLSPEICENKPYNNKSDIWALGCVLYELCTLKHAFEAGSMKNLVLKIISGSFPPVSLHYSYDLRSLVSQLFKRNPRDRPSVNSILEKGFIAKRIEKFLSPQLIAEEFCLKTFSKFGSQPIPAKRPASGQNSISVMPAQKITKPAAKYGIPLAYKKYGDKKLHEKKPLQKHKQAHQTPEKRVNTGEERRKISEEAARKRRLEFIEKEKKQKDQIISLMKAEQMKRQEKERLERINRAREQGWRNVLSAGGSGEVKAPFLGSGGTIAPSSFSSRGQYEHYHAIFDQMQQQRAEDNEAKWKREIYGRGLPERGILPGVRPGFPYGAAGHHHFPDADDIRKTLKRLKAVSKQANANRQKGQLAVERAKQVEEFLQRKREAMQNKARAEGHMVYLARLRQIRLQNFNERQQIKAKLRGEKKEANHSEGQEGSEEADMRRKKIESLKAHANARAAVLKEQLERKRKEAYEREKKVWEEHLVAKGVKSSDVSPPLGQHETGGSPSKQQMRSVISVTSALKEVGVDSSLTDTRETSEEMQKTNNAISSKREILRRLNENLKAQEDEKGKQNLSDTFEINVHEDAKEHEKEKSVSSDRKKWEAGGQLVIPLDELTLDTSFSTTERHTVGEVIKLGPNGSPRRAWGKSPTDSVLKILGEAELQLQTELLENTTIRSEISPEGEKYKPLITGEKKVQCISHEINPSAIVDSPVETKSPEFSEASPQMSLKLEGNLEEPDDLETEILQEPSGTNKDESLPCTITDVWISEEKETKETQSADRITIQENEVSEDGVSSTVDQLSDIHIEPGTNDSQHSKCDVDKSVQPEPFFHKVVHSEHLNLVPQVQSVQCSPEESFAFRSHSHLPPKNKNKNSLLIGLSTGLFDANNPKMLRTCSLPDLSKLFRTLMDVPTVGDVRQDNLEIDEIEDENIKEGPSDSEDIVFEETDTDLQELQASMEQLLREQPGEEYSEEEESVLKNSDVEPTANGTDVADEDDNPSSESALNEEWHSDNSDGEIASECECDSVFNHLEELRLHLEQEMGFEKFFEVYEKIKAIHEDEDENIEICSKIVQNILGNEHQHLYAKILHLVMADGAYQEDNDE
# [13] = molecular target: T5, Serine/threonine-protein kinase Nek1 (Homo sapiens); details: at 1 µM
# [14] = molecular target: T6, Serine/threonine-protein kinase Nek2 (Homo sapiens) (UniProt P51955); details: at 0.1 µM
# T6 sequence (whole entry): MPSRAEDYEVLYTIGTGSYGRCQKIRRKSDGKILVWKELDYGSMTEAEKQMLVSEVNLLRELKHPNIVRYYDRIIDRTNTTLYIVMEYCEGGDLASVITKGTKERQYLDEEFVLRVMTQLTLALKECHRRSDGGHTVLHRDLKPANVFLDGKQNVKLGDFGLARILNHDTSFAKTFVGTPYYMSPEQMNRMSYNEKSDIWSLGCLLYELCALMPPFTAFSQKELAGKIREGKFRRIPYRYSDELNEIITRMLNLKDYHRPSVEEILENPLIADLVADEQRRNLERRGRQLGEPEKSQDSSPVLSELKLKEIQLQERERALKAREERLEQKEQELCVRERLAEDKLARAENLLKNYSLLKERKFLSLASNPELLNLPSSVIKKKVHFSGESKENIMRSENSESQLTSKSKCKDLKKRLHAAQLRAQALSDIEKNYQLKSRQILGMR
# [15] = molecular target: T6, Serine/threonine-protein kinase Nek2 (Homo sapiens); details: at 1 µM
# [16] = molecular target: Serine/threonine-protein kinase Nek6 (Homo sapiens) (UniProt Q9HC98); details: at 0.1 µM
# [17] = molecular target: Serine/threonine-protein kinase Nek6 (Homo sapiens) (UniProt Q9HC98); details: at 1 µM
# [18] = molecular target: Serine/threonine-protein kinase Nek7 (Homo sapiens) (UniProt Q8TDX7); details: at 0.1 µM
# [19] = molecular target: Serine/threonine-protein kinase Nek7 (Homo sapiens) (UniProt Q8TDX7); details: at 1 µM
# [20] = molecular target: T7, Serine/threonine-protein kinase Nek9 (Homo sapiens) (UniProt Q8TD19); details: at 0.1 µM;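 also: reported value is the mean percent inhibition of NEK9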
# T7 sequence (whole entry): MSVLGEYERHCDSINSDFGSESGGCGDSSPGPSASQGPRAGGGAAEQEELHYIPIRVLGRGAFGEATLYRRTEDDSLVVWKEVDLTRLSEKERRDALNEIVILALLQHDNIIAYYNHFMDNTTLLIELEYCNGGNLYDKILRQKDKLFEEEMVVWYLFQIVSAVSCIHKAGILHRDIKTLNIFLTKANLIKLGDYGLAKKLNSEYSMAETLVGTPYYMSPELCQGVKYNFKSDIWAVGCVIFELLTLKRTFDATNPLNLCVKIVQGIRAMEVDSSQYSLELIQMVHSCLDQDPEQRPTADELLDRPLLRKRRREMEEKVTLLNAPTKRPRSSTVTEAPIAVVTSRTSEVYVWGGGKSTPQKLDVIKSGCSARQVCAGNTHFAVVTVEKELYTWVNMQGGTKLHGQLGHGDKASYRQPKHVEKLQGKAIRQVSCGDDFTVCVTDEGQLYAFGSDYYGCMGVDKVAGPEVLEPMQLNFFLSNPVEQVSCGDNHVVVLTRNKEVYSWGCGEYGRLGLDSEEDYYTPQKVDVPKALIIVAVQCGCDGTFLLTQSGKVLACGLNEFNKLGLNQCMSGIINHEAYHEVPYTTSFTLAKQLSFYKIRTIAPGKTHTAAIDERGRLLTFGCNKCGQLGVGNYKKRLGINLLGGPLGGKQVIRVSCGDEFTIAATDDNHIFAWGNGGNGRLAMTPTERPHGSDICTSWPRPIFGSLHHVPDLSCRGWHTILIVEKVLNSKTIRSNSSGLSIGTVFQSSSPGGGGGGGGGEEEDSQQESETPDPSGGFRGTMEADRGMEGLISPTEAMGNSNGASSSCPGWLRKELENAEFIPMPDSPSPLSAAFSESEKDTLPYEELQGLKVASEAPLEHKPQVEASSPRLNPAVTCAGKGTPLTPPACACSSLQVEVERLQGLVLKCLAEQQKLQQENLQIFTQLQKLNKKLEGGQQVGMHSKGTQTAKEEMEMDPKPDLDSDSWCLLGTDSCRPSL
# Chain of Serine/threonine-protein kinase Nek6 (Homo sapiens) (Q9HC98 whole entry): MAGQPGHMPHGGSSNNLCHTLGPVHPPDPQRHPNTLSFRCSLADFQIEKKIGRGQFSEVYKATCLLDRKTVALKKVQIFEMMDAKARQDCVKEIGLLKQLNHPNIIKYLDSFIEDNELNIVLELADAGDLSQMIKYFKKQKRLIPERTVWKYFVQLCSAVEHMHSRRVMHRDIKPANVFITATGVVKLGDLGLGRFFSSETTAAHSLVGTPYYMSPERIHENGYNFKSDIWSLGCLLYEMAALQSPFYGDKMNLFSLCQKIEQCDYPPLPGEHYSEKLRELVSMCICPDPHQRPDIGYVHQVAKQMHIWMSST
# Chain of Serine/threonine-protein kinase Nek7 (Homo sapiens) (Q8TDX7 whole entry, looked up): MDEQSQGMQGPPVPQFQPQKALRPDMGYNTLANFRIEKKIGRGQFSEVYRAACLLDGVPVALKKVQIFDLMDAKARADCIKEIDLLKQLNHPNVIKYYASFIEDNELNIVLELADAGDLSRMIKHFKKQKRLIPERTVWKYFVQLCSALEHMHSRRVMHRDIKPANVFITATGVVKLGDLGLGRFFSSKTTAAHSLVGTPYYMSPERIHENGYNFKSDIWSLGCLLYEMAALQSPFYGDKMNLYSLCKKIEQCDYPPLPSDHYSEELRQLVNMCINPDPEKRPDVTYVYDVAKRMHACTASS
# Chain of Casein kinase II subunit alpha (Homo sapiens) (P68400 whole entry, looked up): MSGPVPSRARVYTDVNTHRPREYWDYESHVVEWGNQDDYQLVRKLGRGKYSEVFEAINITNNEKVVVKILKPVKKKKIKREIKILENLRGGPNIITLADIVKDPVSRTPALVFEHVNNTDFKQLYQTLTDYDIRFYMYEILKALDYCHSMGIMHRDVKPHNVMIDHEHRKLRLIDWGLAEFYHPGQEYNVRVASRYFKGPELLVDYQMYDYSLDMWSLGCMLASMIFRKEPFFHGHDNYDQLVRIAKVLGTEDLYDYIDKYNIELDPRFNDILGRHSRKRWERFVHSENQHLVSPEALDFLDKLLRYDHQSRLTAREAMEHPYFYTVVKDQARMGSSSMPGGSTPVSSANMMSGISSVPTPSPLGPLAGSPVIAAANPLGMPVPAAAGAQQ
# Chain of Sphingosine kinase 1 (Homo sapiens) (Q9NYA1 whole entry): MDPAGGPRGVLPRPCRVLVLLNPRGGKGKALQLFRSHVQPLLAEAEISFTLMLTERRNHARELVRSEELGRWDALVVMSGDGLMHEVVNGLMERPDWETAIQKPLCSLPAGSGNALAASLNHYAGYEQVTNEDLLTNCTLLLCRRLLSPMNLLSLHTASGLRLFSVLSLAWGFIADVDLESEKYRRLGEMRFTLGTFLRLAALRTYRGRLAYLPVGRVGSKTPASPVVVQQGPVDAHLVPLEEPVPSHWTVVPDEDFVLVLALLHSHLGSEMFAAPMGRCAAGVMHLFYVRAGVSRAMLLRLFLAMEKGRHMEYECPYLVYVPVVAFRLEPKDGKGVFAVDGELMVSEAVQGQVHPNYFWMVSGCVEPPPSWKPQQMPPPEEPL
smiles,measurement,setting,value
NC(=O)c1cccc(Nc2nccc(Nc3cccc4[nH]ncc34)n2)c1,inhibition,[1],-1.98%
same,inhibition,[2],-0.9%
same,inhibition,[3],0.58%
same,inhibition,[4],-0.25%
same,inhibition,[5],3.56%
same,inhibition,[6],7.29%
same,inhibition,[7],41%
same,inhibition,[8],-0.17%
same,inhibition,[9],17.4%
same,inhibition,[10],-3.38%
same,inhibition,[11],21.4%
same,inhibition,[12],0.79%
same,inhibition,[13],8.86%
same,inhibition,[14],-3.63%
same,inhibition,[15],-1.96%
same,inhibition,[16],-4.36%
same,inhibition,[17],-2.96%
same,inhibition,[18],-1.67%
same,inhibition,[19],-3.47%
same,inhibition,[20],-0.63%
